Sampled rows, rich in hits. Any-hit rate of the full collection: about 2.8%.
LMP1 NFkB inh = reduces LMP1-driven NF-kappaB luciferase signal | LMP1-induced NF-kappaB luciferase reporter cells, luminescence | inhibition, % at 12.5 µM | hit rate 0.69% among 350,000; in the data active = inhibition above about 41%; inconclusive = no clear call, values can overlap the other calls;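 note: 0% = neutral control wells and 100% = reference inhibitor control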
TRPM1 prom inh = inhibitors of MITF-driven TRPM1 promoter in melanoma cells; hit rate 0.83% among 330,000; inhibition, % at 12.5 µM; AID 488899; SK-MEL-5 TRPM1 promoter luciferase, 24 h;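 active = mean inhibition across replicates of 60% or more, whatever share of single replicates reaches that level; inconclusive = some that reach 60%, reason not given; inactive = mean inhibition across replicates below 60%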
PAX8 reporter = inhibitors of PAX8 transcriptional activity in RMG-I cells. RMG-I TPO-luciferase reporter, SteadyGlo, 24 h. hit rate 1.2% among 360,000. inhibition, % at 12.6 µM. AID 652154;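 active = mean replicate inhibition at least 60% with every replicate also reaching 60%; inconclusive = only one of the two criteria is met; inactive = mean below 60% and not all replicates reaching 60%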;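 note: luciferase light reporting Pax8 driven TPO promoter activity; plate controls were median of neutral control wells for no effect and mitoxantrone controls for full effect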
Peg3 prom inh = Peg3 promoter activity inhibition | HeLa PEG-Prom luciferase reporter, luminescence, overnight | inhibition, % at 20 µM | hit rate 1.7% among 360,000;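 active = inhibition of at least 50% at 20 µM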
HIF-2a block = inhibitors of HIF-2a; 786-0 RCC cells HIF-2a reporter, luciferase luminescence, overnight; hit rate 0.72% among 360,000; AID 624352; inhibition, % at 18.8 µM;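 active = inhibition of the luminescence signal of 40% or more relative to plate controls, in a single-dose primary screen at 18.75 µM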
Shn3 3UTR inh = reduces Shn3 3'UTR luciferase signal in osteoblasts. inhibition, % at 12.5 µM. Clone20 osteoblast Shn3 3'UTR firefly luciferase, 24 h. hit rate 0.52% among 360,000;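 active = mean inhibition of at least 75% with every replicate also reaching 75%; inconclusive = mean inhibition at least 75% but some replicate below; inactive = mean inhibition below 75%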;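 note: 0% = median of neutral control wells and 100% = pilot-screen positive control compound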
Mdm2-MdmX confirm = confirmation of inhibitors of human Mdm2/MdmX interaction, set 2; SaOS-2 split-luciferase Mdm2/MdmX complementation, luminescence; hit rate 99% among 740; shares compounds with HIF-2a block; AID 504601; inhibition, % at 8 µM;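 active = mean inhibition of the luminescence signal across two replicates at or above 26 percent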
Target sequence (O15151 whole entry, looked up): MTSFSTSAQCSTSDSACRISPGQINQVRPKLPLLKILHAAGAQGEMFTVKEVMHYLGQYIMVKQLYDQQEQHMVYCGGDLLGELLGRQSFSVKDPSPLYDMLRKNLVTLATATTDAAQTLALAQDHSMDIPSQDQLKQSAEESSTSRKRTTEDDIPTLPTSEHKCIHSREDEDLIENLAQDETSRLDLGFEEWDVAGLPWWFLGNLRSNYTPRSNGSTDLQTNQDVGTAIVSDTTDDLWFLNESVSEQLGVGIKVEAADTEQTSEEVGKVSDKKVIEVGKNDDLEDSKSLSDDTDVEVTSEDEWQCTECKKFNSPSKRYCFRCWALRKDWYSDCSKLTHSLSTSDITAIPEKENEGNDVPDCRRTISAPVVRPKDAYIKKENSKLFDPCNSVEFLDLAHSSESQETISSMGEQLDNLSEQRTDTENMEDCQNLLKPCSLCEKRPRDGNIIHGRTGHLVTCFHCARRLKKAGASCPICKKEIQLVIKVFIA
Target sequence (Q00987 whole entry, looked up): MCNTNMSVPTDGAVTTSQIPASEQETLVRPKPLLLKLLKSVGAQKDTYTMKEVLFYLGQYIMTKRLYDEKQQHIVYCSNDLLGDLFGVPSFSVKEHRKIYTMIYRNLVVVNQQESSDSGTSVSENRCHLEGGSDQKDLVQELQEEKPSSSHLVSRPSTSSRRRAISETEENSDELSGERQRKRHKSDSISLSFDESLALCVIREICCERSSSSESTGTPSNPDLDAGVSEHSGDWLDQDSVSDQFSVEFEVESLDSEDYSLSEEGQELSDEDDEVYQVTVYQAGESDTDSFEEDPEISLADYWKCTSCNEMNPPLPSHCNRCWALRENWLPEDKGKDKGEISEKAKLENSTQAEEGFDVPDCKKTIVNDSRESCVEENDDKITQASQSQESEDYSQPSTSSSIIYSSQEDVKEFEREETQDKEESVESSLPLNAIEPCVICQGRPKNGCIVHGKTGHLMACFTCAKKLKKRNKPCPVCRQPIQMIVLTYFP
HIF-2a conf = confirmation of HIF-2a inhibitors; hit rate 56% among 1,800; inhibition, % at 18.8 µM; 786-0 RCC cells, HIF-2a luciferase reporter luminescence, overnight; shares compounds with HIF-2a block;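 active = mean inhibition across four replicates of at least 40 percent at the single tested concentration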
HIF-1a counter = inhibits HIF-1a reporter, a counter-screen for HIF-2a inhibitors; inhibition, % at 18.8 µM; shares compounds with HIF-2a block; MiaPaCa-2 HIF-1a luciferase reporter, desferoxamine, overnight; hit rate 72% among 1,800;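 active = mean inhibition of the reporter signal across four replicates at the single tested dose of 50% or more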
The depositor's hits bear a star.

Results for CC(C)NC(=O)Nc1ccc2c(c1)C(=O)N([C@@H](C)CO)C[C@@H](C)[C@@H](CN(C)Cc1ccc(Cl)c(Cl)c1)OCCCC[C@@H](C)O2 ?
PAX8 reporter: 22.0

How did CO[C@H]1CC[C@@H]2CCOc3ccc(C#N)cc3C(=O)N(C)C[C@@H](C)C(=O)N(C)C[C@H]1O2 do in these assays?
PAX8 reporter: 6.7

How did Cc1ccc(S(=O)(=O)ON2C(=O)c3ccccc3C2=O)c(C)c1 do in these assays?
LMP1 NFkB inh: -3.7; TRPM1 prom inh: 39.1; PAX8 reporter: -2.0; Peg3 prom inh: 60.3*; HIF-2a block: 72.4*; Shn3 3UTR inh: 81.9; HIF-2a conf: 58.8*; HIF-1a counter: -0.7

Results for CCc1ccc2nc(N(CCCN(C)C)C(=O)c3ccc(S(=O)(=O)N4CCc5ccccc5C4)cc3)sc2c1 ?
LMP1 NFkB inh: -31.8; TRPM1 prom inh: 39.5; PAX8 reporter: 10.6; Peg3 prom inh: 28.4; HIF-2a block: 68.1*; Shn3 3UTR inh: 1.5; HIF-2a conf: 27.0; HIF-1a counter: 46.9

What do the screens show for `COc1ccc(C(=O)/C=C2/C(=O)Nc3ccccc32)cc1OC`?
LMP1 NFkB inh: 2.2; TRPM1 prom inh: -4.7; PAX8 reporter: 38.5; Peg3 prom inh: 30.1; HIF-2a block: 40.5*; Shn3 3UTR inh: 12.1; HIF-2a conf: 41.8*; HIF-1a counter: 44.2

What do the screens show for `O=C(c1ccccc1F)N1CCN(c2ccc([N+](=O)[O-])c(NCc3cccnc3)c2)CC1`?
PAX8 reporter: 7.0; Peg3 prom inh: 20.1; HIF-2a block: 20.5; Shn3 3UTR inh: 16.1

What do the screens show for `c1cc(N2CCOCC2)ccc1-c1ccc2nncn2c1`?
PAX8 reporter: -1.2; Peg3 prom inh: 8.5; HIF-2a block: 38.4*; Shn3 3UTR inh: -22.1; HIF-2a conf: 17.3; HIF-1a counter: -13.6

What do the screens show for `C=CS(=O)(=O)c1sc(Cl)c(N2CCOCC2)c1[N+](=O)[O-]`?
LMP1 NFkB inh: -2.2; TRPM1 prom inh: 32.5; PAX8 reporter: 30.1; Peg3 prom inh: 106.2*; HIF-2a block: 65.8*; Shn3 3UTR inh: 81.0; HIF-2a conf: 75.0*; HIF-1a counter: -3.4

How did CCCN(C)C[C@H]1OCCCC[C@@H](C)Oc2ccc(NC(=O)c3ccccc3)cc2C(=O)N([C@H](C)CO)C[C@@H]1C do in these assays?
PAX8 reporter: -12.5

How did Cc1cccc(/C=C/C(=O)c2ccc([N+](=O)[O-])o2)c1 do in these assays?
LMP1 NFkB inh: -89.2; PAX8 reporter: 27.9; Peg3 prom inh: 100.8*; HIF-2a block: 14.4; Shn3 3UTR inh: 21.8; Mdm2-MdmX confirm: 103.0*

What do the screens show for `COc1ccc(C(=O)/C=C/C(=O)N(CC(=O)NC2CCCCC2)CC2CCCO2)c(O)c1` (stereo not given)?
LMP1 NFkB inh: 28.9; TRPM1 prom inh: 98.3*; PAX8 reporter: 82.1*; Peg3 prom inh: 105.8*; HIF-2a block: 94.4*; Shn3 3UTR inh: -8.3; HIF-2a conf: 99.2*; HIF-1a counter: 107.2*

How did C[C@@H]1CCCCO[C@H](CN(C)C(=O)CCC(F)(F)F)[C@@H](C)CN([C@@H](C)CO)C(=O)c2cc(N(C)C)ccc2O1 do in these assays?
PAX8 reporter: 19.5

How did Cc1cccnc1C(c1ccc(F)cc1)N(C)C(=O)C1CCN(CCCOc2ccc(F)cc2)CC1 (stereo not given) do in these assays?
PAX8 reporter: 2.6; Peg3 prom inh: -11.8; HIF-2a block: 3.0; Shn3 3UTR inh: -7.8

Results for CC(C)=CCOc1ccc([C@@H]2COc3c(ccc4c3C=CC(C)(C)O4)C2)c(O)c1 ?
LMP1 NFkB inh: 2.8; TRPM1 prom inh: 9.5; Peg3 prom inh: 48.8; HIF-2a block: 61.1*; Shn3 3UTR inh: 66.6; HIF-2a conf: -25.7; HIF-1a counter: 100.5*

Results for C=C1C(=O)[C@]23C[C@H]1CCC2[C@]1(C)CCC[C@@](C)(C(=O)O)C1C[C@@H]3O (stereo not given in full) ?
PAX8 reporter: 117.2*; Peg3 prom inh: 99.4*; HIF-2a block: 87.7*; Shn3 3UTR inh: 88.9*; HIF-2a conf: 91.0*; HIF-1a counter: 104.2*

What do the screens show for `Cc1ccc(S(=O)(=O)N(C)C[C@@H]2OCCCC[C@@H](C)Oc3ccc(NC(=O)Cc4ccccc4)cc3C(=O)N([C@H](C)CO)C[C@@H]2C)cc1`?
PAX8 reporter: -1.6

Results for COc1ccc(-n2c(C)c(C(C)=O)c3cc(O)ccc32)cc1 ?
LMP1 NFkB inh: 57.2*; TRPM1 prom inh: 1.5; Peg3 prom inh: 7.1; HIF-2a block: 13.4; Shn3 3UTR inh: 6.3; Mdm2-MdmX confirm: 87.2*

What do the screens show for `CCCN1CCN(C(=O)C2CCN(c3nnc(C)c4c(C)n(-c5ccc(C)cc5)nc34)CC2)CC1`?
LMP1 NFkB inh: -25.7; TRPM1 prom inh: 16.4; PAX8 reporter: 46.9; Peg3 prom inh: -4.5; HIF-2a block: 9.0; Shn3 3UTR inh: -6.0

How did COc1cccc(S(=O)(=O)N2CCCCN3[C@H](CO)[C@@H](c4ccc(-c5cccnc5)cc4)[C@@H]3C2)c1 do in these assays?
PAX8 reporter: -5.4

Results for O=C(C[C@H]1CC[C@@H]2[C@H](COC[C@H](O)CN2S(=O)(=O)c2ccc(F)cc2)O1)NCC1CCCCC1 ?
PAX8 reporter: 1.7

How did Cc1cc(Cl)n2c(nc3cc(F)c(F)cc32)c1C#N do in these assays?
LMP1 NFkB inh: 6.5; TRPM1 prom inh: 98.0*; PAX8 reporter: 74.5*; Peg3 prom inh: 110.3*; HIF-2a block: 94.8*; Shn3 3UTR inh: 96.3*; HIF-2a conf: 58.2*; HIF-1a counter: 100.2*

Results for CCC(=O)N1CCC2(CC1)CN(Cc1cccc(Cl)c1)[C@H](CO)c1c2c2ccc(OC)cc2n1C ?
PAX8 reporter: 12.0

Results for O=C(COC(=O)c1ccc[nH]c1=O)Nc1ccc(N2CCCCC2)cc1 ?
LMP1 NFkB inh: 46.0*; TRPM1 prom inh: 77.6*; PAX8 reporter: 18.4; Peg3 prom inh: 29.4; HIF-2a block: 90.8*; Shn3 3UTR inh: 78.6; HIF-2a conf: 95.1*; HIF-1a counter: 74.1*

How did O=C1C=CC(=O)N1c1ccc2c(c1)C(NC(=O)C(F)(F)F)c1ccccc1-2 (stereo not given) do in these assays?
LMP1 NFkB inh: -4.8; TRPM1 prom inh: 86.1*; PAX8 reporter: 27.7; Peg3 prom inh: 102.5*; HIF-2a block: 45.5*; Shn3 3UTR inh: 71.0; HIF-2a conf: 10.5; HIF-1a counter: 16.5
